Rows were chosen to be rich in hits. Some 21% of all compounds tested hit in one or more screens of this group.
NS1 inh: blocks influenza NS1 protein function; Potency, µM (top dose mostly 46.1 µM); 0.4% of 270,000 active; calls by dose curve; note: actives are rising curves; nearly all actives have a fitted effect of over 50% in size
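A cell-based growth assay was used: compounds that relieve NS1-induced slow growth of budding yeast raise OD600. Assay medium was yeast nitrogen base with ammonium sulphate and -URA supplement, pH 6.0, with 2% galactose.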
Shiga inhibitor: inhibitors of Shiga toxin in Vero cells; Vero cells, Shiga toxin protein synthesis inhibition reporter; inhibition, % at 38.7 µM; 9.2% of 290,000 active; in the data active = inhibition mostly above about 28%, no sharp cut-off; inactive = mostly below about 43%
Sm TGR inh: blocks Schistosoma mansoni thioredoxin glutathione reductase; Q962Y6; purified TGR, DTNB reduction, TNB absorbance 405 nm; Potency, µM (doses to about 114 µM), actives largely listed as inhibitors; 3% of 360,000 active; note: nearly all actives have a fitted effect of over 60% in size
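Kinetic colorimetric format: TGR-catalysed, NADPH-driven DTNB reduction monitored via TNB absorbance. Enzyme dispensed at 20 nM; compound exposure 15 min at room temperature before reaction start.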
Pf growth 96h: P. falciparum growth inhibition at 96 hour, primary screen for plastid delayed-death inhibitors; P. falciparum luciferase reporter growth, 96 h; Potency, µM (titrated, usually from 28.7 µM), hits mostly inhibitors; 6.9% of 320,000 active
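Delayed-death screen, second-generation endpoint: infected erythrocytes, 2% hematocrit, 0.05% parasitemia final; 96 hours at 37 C, 5% CO2; luciferase detection reagent; luminescence decrease equals reduced growth.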
Cycloheximide cs: counter-screen hit for Shiga toxin inhibitors, cycloheximide; cell reporter, cycloheximide protein synthesis inhibition counterscreen; max response, %; 12% of 300,000 active; AID 2314; in the data active = max response mostly above about 13%, no sharp cut-off; inactive = mostly below about 14%; note: read at 38.3 µM for the half of the compounds with a filed dose
Pf growth 48h: P. falciparum growth inhibition at 48 hours (one generation). P. falciparum luciferase growth in erythrocytes, 48 h. Potency, µM (highest dose often 28.7 µM), most hits filed as inhibitors. 5.9% of 310,000 active
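In quantitative HTS format, infected erythrocytes bearing luciferase-reporter parasites were treated for a single generation at 37 C. Luminescence after adding detection reagent served as the growth measure.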
Numbers stand for hits; [ ] = remark or other dose. Unless noted, calls come from the whole dose curve; as a rule, active = well fitted curve in the direction sought with a large enough effect; inconclusive = small, poorly fitted or top-dose-only effect, or another doubt; inactive = no such curve, though single readings can be large; an effect the other way counts as inactive or inconclusive.

Results for COc1ccc(-c2cc(C(=O)Nc3ccc4c(c3)OCO4)no2)cc1 ?
NS1 inh: inactive; Shiga inhibitor: inactive; Sm TGR inh: inactive; Pf growth 96h: inactive; Cycloheximide cs: inactive; Pf growth 48h: inactive

What do the screens show for `COCCC(=O)N1CCC(Oc2ccc(C(=O)N3CCCCCCC3)cc2)CC1`?
NS1 inh: inactive; Shiga inhibitor: inactive; Sm TGR inh: inactive; Pf growth 96h: inactive; Cycloheximide cs: inactive; Pf growth 48h: inactive

What do the screens show for `Cc1ccccc1NC(=S)N(CCCN1CCCCC1)Cc1ccco1`?
NS1 inh: inactive; Shiga inhibitor: inactive; Sm TGR inh: inactive; Pf growth 96h: inactive; Cycloheximide cs: inactive; Pf growth 48h: inactive

How did COc1ccccc1NC(=O)NCCc1c[nH]c2ccccc12 do in these assays?
NS1 inh: inactive; Shiga inhibitor: inactive; Sm TGR inh: inactive; Pf growth 96h: inactive; Cycloheximide cs: inactive; Pf growth 48h: inactive

How did O=C(/C=C/c1ccco1)NCc1ccc2c(c1)OCO2 do in these assays?
NS1 inh: inactive; Shiga inhibitor: inactive; Sm TGR inh: 14µM; Pf growth 96h: inactive; Cycloheximide cs: inactive; Pf growth 48h: inactive

Results for Cc1noc(C)c1COc1ccc(C(=O)OCC(=O)Nc2cccc(S(=O)(=O)N3CCOCC3)c2)cc1 ?
NS1 inh: inconclusive; Shiga inhibitor: inactive; Sm TGR inh: inactive; Pf growth 96h: 5.22µM; Cycloheximide cs: inactive; Pf growth 48h: inactive

What do the screens show for `O=C1c2ccccc2OC2(C=Cc3ccccc3O2)N1Cc1ccccc1` (centres undefined)?
NS1 inh: inactive; Shiga inhibitor: inactive; Sm TGR inh: inactive; Pf growth 96h: 4.1µM; Cycloheximide cs: inactive

Results for CCOC(=O)c1ccc(NC(=O)CCCn2nc(C)c3sc4ccccc4c3c2=O)cc1 ?
Sm TGR inh: inactive

What do the screens show for `O=S(=O)(c1ccc(Oc2ccc(S(=O)(=O)N3CCOCC3)cc2)cc1)N1CCOCC1`?
NS1 inh: inactive; Shiga inhibitor: inactive; Sm TGR inh: inactive; Pf growth 96h: inconclusive; Cycloheximide cs: inactive; Pf growth 48h: inactive

Results for CC(=O)c1cccc(NC(=S)NCCC2=CCCCC2)c1 ?
NS1 inh: inactive; Shiga inhibitor: 47; Sm TGR inh: inactive; Pf growth 96h: inactive; Cycloheximide cs: 33; Pf growth 48h: inactive

How did CC(=O)c1nc2ccccc2n1CCc1ccccc1 do in these assays?
NS1 inh: inactive; Shiga inhibitor: inactive; Sm TGR inh: inactive; Pf growth 96h: inactive; Cycloheximide cs: inactive; Pf growth 48h: inactive

Results for CCOc1cc(C(=O)N2CCC(c3ccncc3)CC2)cc(OCC)c1OCC ?
Sm TGR inh: inactive

How did CCn1cc(C(=O)NCC(C)C)c(=O)c2cc(F)c(N3CCN(C(=O)c4ccco4)CC3)cc21 do in these assays?
NS1 inh: inactive; Shiga inhibitor: inactive; Sm TGR inh: inactive; Pf growth 96h: inactive; Cycloheximide cs: inactive; Pf growth 48h: 4.1µM

How did O=c1c2ccccc2nnn1CSc1nnc2ccccn12 do in these assays?
NS1 inh: inactive; Shiga inhibitor: 99.0; Sm TGR inh: inactive; Cycloheximide cs: 33.9; Pf growth 48h: inactive

Results for Cc1nn(-c2ccc(N3CCCCC3)nn2)c(C)c1CCC(=O)Nc1cc(F)ccc1F ?
NS1 inh: inactive; Shiga inhibitor: 45; Sm TGR inh: inactive; Pf growth 96h: inconclusive; Cycloheximide cs: 48; Pf growth 48h: inactive

Results for COc1ccc(NC(=S)NCCN2CCOCC2)cc1 ?
NS1 inh: inactive; Shiga inhibitor: inactive; Sm TGR inh: inactive; Pf growth 96h: inactive; Cycloheximide cs: inactive; Pf growth 48h: inactive

Results for COc1ccc(-n2ccc(-c3nn(-c4cccc(C(F)(F)F)c4)ccc3=O)n2)cc1 ?
NS1 inh: inactive; Shiga inhibitor: inactive; Sm TGR inh: inactive; Pf growth 96h: 3.3µM; Cycloheximide cs: inactive; Pf growth 48h: 7.4µM

What do the screens show for `CC(Sc1nncn1C)C(=O)Nc1ccc(Cl)cn1` (centres undefined)?
NS1 inh: inactive; Shiga inhibitor: inactive; Sm TGR inh: inactive; Pf growth 96h: inactive; Cycloheximide cs: inactive; Pf growth 48h: inactive

How did CCC(C)NS(=O)(=O)c1ccc(S(=O)(=O)N(CCc2ccc(OC)c(OC)c2)Cc2cccs2)cc1 (centres undefined) do in these assays?
NS1 inh: inactive; Shiga inhibitor: inactive; Sm TGR inh: inactive; Pf growth 96h: inactive; Cycloheximide cs: inactive; Pf growth 48h: inconclusive

Results for O=C(NCC1CCCO1)c1cc2ccccc2[nH]1 (centres undefined) ?
NS1 inh: inactive; Shiga inhibitor: 120.9; Sm TGR inh: inactive; Pf growth 96h: inconclusive; Cycloheximide cs: 15.1; Pf growth 48h: inactive

Results for CCN(C(=O)c1ccco1)c1nc(-c2ccc(OC)cc2)cs1 ?
NS1 inh: inactive; Shiga inhibitor: inactive; Sm TGR inh: inactive; Pf growth 96h: inconclusive; Cycloheximide cs: 41; Pf growth 48h: inactive

How did Cc1cc(C(=O)NC2CCCc3c2cnn3-c2cccc(C)c2C)n(C)n1 (centres undefined) do in these assays?
NS1 inh: inactive; Shiga inhibitor: inactive; Sm TGR inh: inactive; Pf growth 96h: inactive; Cycloheximide cs: inactive; Pf growth 48h: inactive

What do the screens show for `CCOc1ccccc1NC(=O)C1C2CCC(O2)C1C(=O)O` (centres undefined)?
NS1 inh: inactive; Shiga inhibitor: inactive; Sm TGR inh: inactive; Pf growth 96h: inactive; Cycloheximide cs: inactive; Pf growth 48h: inactive

What do the screens show for `N#CC(c1ccccc1O)N1N=C(c2ccccc2)CC1c1ccccc1` (centres undefined)?
NS1 inh: inactive; Shiga inhibitor: 96.6; Sm TGR inh: inactive; Pf growth 96h: inactive; Cycloheximide cs: 62.8; Pf growth 48h: inactive

What do the screens show for `COc1ccc(OCC(=O)Nc2ccc(S(=O)(=O)N3CCCCC3)cc2)cc1`?
NS1 inh: inactive; Shiga inhibitor: inactive; Sm TGR inh: inactive; Pf growth 96h: inactive; Cycloheximide cs: inactive; Pf growth 48h: inconclusive

What do the screens show for `CCC(=O)Nc1sc2c(c1C(N)=O)CCC2`?
NS1 inh: inactive; Shiga inhibitor: inactive; Sm TGR inh: inconclusive; Pf growth 96h: inactive; Cycloheximide cs: inactive; Pf growth 48h: inactive

How did N#C/C(=C\c1cccc(O)c1)C(=O)N1CCCCC1 do in these assays?
NS1 inh: inactive; Sm TGR inh: inactive; Pf growth 96h: inconclusive; Cycloheximide cs: inactive; Pf growth 48h: inconclusive

How did CCOC(=O)c1c(N)n(-c2ccc(Cl)c(Cl)c2)c2nc3ccccc3nc12 do in these assays?
Sm TGR inh: inactive

What do the screens show for `Cc1cc2ncn(/N=C/c3cccnc3)c2cc1C`?
NS1 inh: inactive; Shiga inhibitor: inactive; Sm TGR inh: inactive; Pf growth 96h: inconclusive; Cycloheximide cs: inactive; Pf growth 48h: 15µM

Results for CCOC(=O)c1cccc(N/C=C/C(=O)c2ccc(OC)c(OC)c2)c1 ?
NS1 inh: inactive; Shiga inhibitor: 98; Sm TGR inh: inactive; Pf growth 96h: inactive; Cycloheximide cs: 27; Pf growth 48h: inactive

How did CCOc1ccc(C(=O)NNC(=O)c2cc(S(=O)(=O)N3CCOCC3)ccc2Cl)cc1 do in these assays?
Sm TGR inh: inactive; Pf growth 96h: inactive; Pf growth 48h: inconclusive

How did CCCCCCCC(=O)N1CCN(c2cc3c(cc2F)c(=O)c(C(=O)O)cn3CC)CC1 do in these assays?
NS1 inh: inactive; Shiga inhibitor: inactive; Sm TGR inh: inactive; Pf growth 96h: inconclusive; Cycloheximide cs: inactive; Pf growth 48h: inconclusive

How did Cc1cc(NC(=O)COC(=O)COc2ccc3c4c(c(=O)oc3c2)CCC4)no1 do in these assays?
NS1 inh: inactive; Shiga inhibitor: inactive; Sm TGR inh: inactive; Pf growth 96h: inactive; Cycloheximide cs: inactive; Pf growth 48h: inactive

How did CCCC/C(C)=N/NC(=O)Nc1ccccc1 do in these assays?
NS1 inh: inactive; Shiga inhibitor: 41; Sm TGR inh: inactive; Pf growth 96h: inactive; Cycloheximide cs: 18; Pf growth 48h: inactive

How did COCCNC(=S)Nc1ccccn1 do in these assays?
NS1 inh: inactive; Shiga inhibitor: inactive; Pf growth 96h: inactive; Cycloheximide cs: inactive; Pf growth 48h: inactive

What do the screens show for `CC1CCCC(NC(=O)CCNS(=O)(=O)c2ccc(Br)cc2)C1C` (centres undefined)?
Shiga inhibitor: inactive; Sm TGR inh: inactive; Pf growth 96h: inconclusive; Cycloheximide cs: inactive; Pf growth 48h: inconclusive

Assay outcomes deposited in PubChem BioAssay by National Center for Advancing Translational Sciences (NCATS).
